# Source: PubChem
# CHX counter = counter-screen hit for Shiga toxin inhibitors, cycloheximide; cell reporter, cycloheximide protein synthesis inhibition counterscreen; max response, %; 300,000 compounds, 12% hits; in the data active means max response mostly above about 13%, no sharp cut-off; inactive means mostly below about 14%; further: read at 38.3 µM for the half of the compounds with a filed dose; 0% is about no effect
# Shiga inhibitor = inhibitors of Shiga toxin in Vero cells; Vero cells, Shiga toxin protein synthesis inhibition reporter; inhibition, % at 38.7 µM; 290,000 compounds, 9.2% hits; AID 2315; in the data active means inhibition mostly above about 28%, no sharp cut-off; inactive means mostly below about 43%; further: 0% is about no effect
# Sm TGR inh = blocks Schistosoma mansoni thioredoxin glutathione reductase. Q962Y6. purified TGR, DTNB reduction, TNB absorbance 405 nm. Potency, µM (top dose mostly 114 µM), for the others: at the top dose activity change, negative = inhibition, actives largely listed as inhibitors. 360,000 compounds, 3% hits; active means well fitted inhibition curve with a large enough effect; inconclusive means small, poorly fitted or top-dose-only effect; inactive means no such curve, though single readings can be large or run the other way; further: potency means the concentration at half of the fitted maximal effect; on the % scale 0 is the no-effect control and ±100 the full control effect; nearly all actives have a fitted effect of over 60% in size
#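 TGR 20 nM + NADPH 100 uM (dispensed conc.), cpd preinc 15 min RT; start with NADPH (500 uM addition) then DTNB (15 mM addition). Kinetic TNB absorbance, 405 nm filter. Four-parameter Hill fit across titration.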
# FMDV inh = foot and mouth disease virus antiviral activity; FMDV antiviral cell-based qHTS; Potency, µM (doses to about 57.9 µM), without a hit: top-dose activity change, negative = inhibition, hits mostly inhibitors; 410,000 compounds, 1.2% hits; AID 1159524; calls by dose curve; tested in HEK293T cells; further: read-out not given here; potency means the concentration at half of the fitted maximal effect; on the % scale 0 is the no-effect control and ±100 the full control effect; nearly all actives have a fitted effect of over 45% in size
# * hit, by the source's call; ? = inconclusive; / = no result given. Rows were chosen to be rich in hits. Some 12% of all compounds tested hit in one or more screens of this group.
SMILES,CHX counter,Shiga inhibitor,Sm TGR inh,FMDV inh
CCOC(=O)C1=C(C)NC(C)=C(C(=O)OCC)C1c1cn(-c2ccccc2)nc1-c1ccco1,-1,-12,-24%,-9%
CC(=O)NC(c1ccccc1)c1cc(Cl)c2cccnc2c1O (configuration not stated),-1,-13,-23%,-16%
CCOC(=O)C1=C(CS(=O)(=O)c2c(C)cc(C)cc2C)NC(=O)NC1c1cccc(OC)c1 (configuration not stated),/,/,5%,-10%
O=C(Nc1ccc(N2CCN(C(=O)c3ccc(Cl)cc3)CC2)cc1)c1cc2ccccc2o1,-2,22,-18%,?
CCNc1nc2c(c(=O)n(C)c(=O)n2C)n1CC(O)COc1ccccc1 (configuration not stated),/,/,2%,22µM*
CC1CCN(S(=O)(=O)c2cccc(-c3cn4cc(Cl)ccc4n3)c2)CC1,12,53*,6%,0%
O=C(O)CC/C(=N\NC(=O)c1ccncc1)c1ccccc1,5,/,1%,-11%
O=C(NNC(=S)NC1CCCCC1)c1ccc2c(c1)OCO2,-2,-4,-9%,92%
c1ccc2nc3c(cc2c1)CCCCC3,30*,44*,10%,18%
O=C(COc1ccc(Br)cc1Cl)Nc1ncn[nH]1,/,/,5%,-6%
COCCCNc1ncnc2sc(C(=O)N3CCCCC3)c(C)c12,/,/,/,-7%
Cc1cc(Cl)ccc1NC(=O)CCS(=O)(=O)c1ccc2c(c1)CC(C)N2C(=O)C1CC1 (configuration not stated),/,/,-1%,-25%
CCN(CC)c1ccc(C(=C2C=CC(=[N+](CC)CC)C=C2)c2ccc(N(CC)CC)cc2)cc1,/,/,/,8.9µM*
c1cc[n+]2c(c1)-c1cccc[n+]1CC2,4,8,/,/
CCOC(=O)N1CCC(N(C(=O)Nc2ccc(CC)cc2)C(C)CC)CC1 (configuration not stated),14*,47,-2%,44%
CCN(Cc1ccncc1)C(=O)CCc1nnc(CCc2ccccc2OC)o1,-2,3,/,-7%
O=C(CCS(=O)(=O)c1ccccc1Cl)NCCC1=CCCCC1,35*,61*,-27%,26%
COc1ccc(CNC(=O)c2cc(-c3ccc(OC)cc3)on2)cc1,/,/,17%,-7%
Cc1ccc(Cl)cc1N1CCN(C(=O)c2ccc3c(c2)N(Cc2ccccc2F)C(=O)c2ccccc2S3(=O)=O)CC1,/,/,9%,-21%
CCCCC(=O)N1CCN(c2nc3ccc(F)cc3s2)CC1,12,35*,-9%,-19%
CC1CCN(c2nn3c(=O)c(C(=O)NCCc4ccccc4)cnc3s2)CC1,/,/,6%,0%
COc1ccc(C(=O)Nc2nnc(S(=O)(=O)N3CCN(c4ccc(C)cc4)CC3)s2)cc1,/,/,-4%,3%
O=C(Nc1ccc(Nc2ccccc2)cc1)c1ccc(Br)o1,27*,61*,1%,1%
Cc1cccc(NC(=O)C2COc3ccccc3O2)n1 (configuration not stated),47*,55*,-1%,35%
O=C1c2ccccc2C(=O)N1CCCc1nc(-c2ccccn2)no1,23*,84*,6%,13%
SMILES,CHX counter,Shiga inhibitor,Sm TGR inh,FMDV inh
CNC(=O)c1ccc(-c2ccccc2)s1,34*,69*,-22%,34%
CCCn1c(-c2ccc[nH]c2=O)nc2ccccc21,-1,-3,17%,-9%
CCNC(=O)C1CCN(Cc2cc3ccccc3n2Cc2ccc(C)cc2)CC1,/,/,-9%,11%
COc1ccc(-c2nnc(SCC(=O)Oc3c(C)cccc3C)o2)cc1OC,/,/,4%,-20%
CCCCn1cc(S(=O)(=O)c2ccc(Cl)cc2)c(=O)c2cc(F)c(N3CCCC(C)C3)cc21 (configuration not stated),/,/,-4%,-6%
Cc1cc(-c2ccc(Cl)s2)n[nH]1,29*,82*,5%,52%
COc1ccc(Nc2c3c(nc4ccc(NC(=O)c5cc(Cl)ccc5OC)cc24)CCCC3)cc1OC,/,/,16%,32µM*
CC(=O)c1ccc(OCc2cc(C(=O)N(C)Cc3ccccn3)no2)cc1,62*,52*,13µM*,9%
Nc1ncnc2n[nH]c(Nc3ccc(F)cc3)c12,-6,-12,/,-23%
CCOc1ccc(NC(=S)Nc2ccc(OC(F)(F)F)cc2)cc1,-1,0,4%,0%
COc1ccc(OCCCn2c(=O)oc3ccccc32)cc1,19*,-6,2%,16%
O=C(Nc1c(Cl)cccc1Cl)c1cccc2c1C(=O)N(C1CCCCC1)C2,/,/,3%,-4%
COc1ccccc1N1CCN(c2nc3ccc(C(=O)c4ccccc4)cc3n3c(C)nnc23)CC1,/,/,5%,-4%
CCOC(=O)c1sc(=NC(=O)c2c(F)cccc2F)n(C)c1C,39*,81*,5%,37%
